Test results as given in PubChem BioAssay (NCATS).
Several values for one entry are separate records, joined by “and”; a condition that tells them apart may be missing. Equal values may be shown once. Inconclusive results are not listed. Unmarked numbers belong to inactive results. Activity calls are given as the source filed them. The call rests on the fitted dose curve; in most records, active means well fitted activation curve with a large enough effect; inconclusive means small, poorly fitted or top-dose-only effect; inactive means no such curve, though single readings can be large or run the other way. Positions of bridges follow the written chain, without caps; N, C: chain ends. Non-standard residues stand in square brackets, D forms with d. Residues, ends and D or L forms follow the SMILES beside them. hArg = N=C(N)NCCCC[C@H](N)C(=O)O; Mpa = O=C(O)CCS

Molecular target: Cellular tumor antigen p53 (Homo sapiens) (UniProt P04637)
Sequence (P04637 whole entry, looked up): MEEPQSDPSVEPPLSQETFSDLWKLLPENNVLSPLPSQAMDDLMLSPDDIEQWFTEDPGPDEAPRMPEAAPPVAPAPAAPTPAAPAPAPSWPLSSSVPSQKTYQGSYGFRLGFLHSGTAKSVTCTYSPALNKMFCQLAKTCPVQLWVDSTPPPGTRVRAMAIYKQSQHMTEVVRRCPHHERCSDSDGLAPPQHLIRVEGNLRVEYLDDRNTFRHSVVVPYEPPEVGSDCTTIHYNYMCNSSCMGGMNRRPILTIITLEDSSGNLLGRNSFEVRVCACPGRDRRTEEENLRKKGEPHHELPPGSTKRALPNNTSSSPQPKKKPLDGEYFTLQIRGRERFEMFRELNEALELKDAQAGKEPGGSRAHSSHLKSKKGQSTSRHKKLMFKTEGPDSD
Assay: Primary qHTS for small molecule compounds that upregulate eGFP-tagged delta133p53alpha (in N-terminal) cells. (AID 2060322); further: nearly all actives have a fitted effect of over 75% in size;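 on activation: series mostly up to about 56 µM; 0% = DMSO vehicle and 100% = reference activator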
Conditions: NCI-H358 eGFP-delta133p53alpha fluorescence, 24 h; activation: stronger effect = higher value
How it was run: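 NCI-H358 cells pre-induced 24 h with 10 ng/ml doxycycline to express N-terminal eGFP-delta133p53alpha, then dosed 24 h at 37C without doxycycline; fixed, Hoechst-stained, GFP intensity by laser scanning cytometry, normalized to DMSO (0%) and 57.5 uM 5-azacytidine (100%).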
Potency means the concentration at half of the fitted maximal effect.

Q: With `Cc1sccc1Br` as the molecule, how does the activation read?
A: The activation was 7.53%.

Q: How did the activation turn out when `O=c1[nH]cnc2nc[nH]c12` was run?
A: The activation was -9.6%.

Q: For `Cc1nc(NC(=O)N2CCC[C@@H]2C(N)=O)sc1-c1csc(C(C)(C)C)n1`, which activation is on record?
A: The activation was -6.14%.

Q: How did the activation turn out when `CC(CC1c2ccccc2CCc2ccccc21)CN(C)C` (stereo not given) was run?
A: The activation was -10%.

Q: With `CC[C@]12CCCN3CCc4c(n(c5ccccc45)[C@@](O)(C(=O)OC)C1)[C@@H]32` as the molecule, how does the activation read?
A: The activation was 5.02%.

Q: `C[C@@H](O[C@H]1OCCN(Cc2n[nH]c(=O)[nH]2)[C@H]1c1ccc(F)cc1)c1cc(C(F)(F)F)cc(C(F)(F)F)c1` was tested. Which activation did it give?
A: The activation was 7.53%.

Q: For `N=C(N)N`, which activation is on record?
A: Its activation is 7.34%.

Q: With `CCCCC/C=C\C/C=C\CCCCCCCC(=O)NC(C)c1ccccc1` (stereo not given) as the molecule, how does the activation read?
A: The activation was 0%.

Q: `CCOC(=O)c1ccc(O)c(O)c1` was tested. Which activation did it give?
A: The activation was -23.2%.

Q: Which activation does the source give for `CC(C)=CCNc1ncnc2c1ncn2[C@@H]1O[C@H](CO)[C@@H](O)[C@H]1O` here?
A: The activation was -20.9%.

Q: With `CNCCN1CCC(OCc2ccccc2)CC1` as the molecule, how does the activation read?
A: The activation was -13.4%.

Q: `CCN(CC)C(=O)/C(C#N)=C/c1cc(O)c(O)c([N+](=O)[O-])c1` was tested. Which activation did it give?
A: Its activation is -3.95%.

Q: How did the activation turn out when `C/C(=C1\CCOC(=O)S1)N(C=O)Cc1cnc(C)nc1N` was run?
A: Its activation is -5.86%.

Q: `C/C=C1/[C@H](O[C@@H]2O[C@H](CO)[C@@H](O)[C@H](O)[C@H]2O)OC=C(C(=O)OC)[C@H]1CC(=O)O[C@@H]1O[C@H](CO)[C@@H](O)[C@H](O)[C@H]1O` was tested. Which activation did it give?
A: The activation was -32.8%.

Q: With `NC(=O)[C@@H]1CSSCCC(=O)N[C@@H](CCCCN=C(N)N)C(=O)NCC(=O)N[C@@H](CC(=O)O)C(=O)N[C@@H](Cc2c[nH]c3ccccc23)C(=O)N2CCC[C@H]2C(=O)N1` ([Mpa][hArg]GDWPC-NH2; disulfide 1-7) as the molecule, how does the activation read?
A: Its activation is 2.82%.

Q: How did the activation turn out when `C=CCCCCCCCCC(=O)O` was run?
A: Its activation is -20.9%.

Q: Which activation does the source give for `CN1CCC[C@H]1CCO[C@](C)(c1ccccc1)c1ccc(Cl)cc1` here?
A: Its activation is 16.8%.

Q: For `Cc1onc(-c2c(Cl)cccc2Cl)c1C(=O)Cl`, which activation is on record?
A: The activation was -15.3%.

Q: Which activation does the source give for `Cc1nc2n(c(=O)c1CCN1CCC(c3noc4cc(F)ccc34)CC1)CCCC2` here?
A: The activation was 2.45% and 8.37%.

Q: Which activation does the source give for `NC(=O)c1ncn([C@@H]2O[C@H](CO)[C@@H](O)[C@@H]2O)n1` here?
A: Its activation is -6.05%.

Q: Which activation does the source give for `CCNC(=O)CCCC=CC[C@@H]1[C@H](C=CC(O)CCc2ccccc2)[C@@H](O)C[C@@H]1O` (stereo not given in full) here?
A: The activation was -2.33%.

Q: Which activation does the source give for `Cc1cccn2c(=O)c(-c3nnn[nH]3)cnc12` here?
A: The activation was -7.34%.

Q: Which activation does the source give for `NS(=O)(=O)Cc1noc2ccccc12` here?
A: The activation was 10.9%.

Q: For `O=C(Cn1ccnc1[N+](=O)[O-])NCc1ccccc1`, which activation is on record?
A: Its activation is -10.9%.

Q: With `CCC(C(=O)OCCN1CCOC(c2ccccc2)C1C)c1ccccc1` (stereo not given) as the molecule, how does the activation read?
A: Its activation is -7.53%.

Q: With `CCN1CCCC1CN` (stereo not given) as the molecule, how does the activation read?
A: Its activation is 3.35%.

Q: For `NCc1ccc(S(N)(=O)=O)cc1`, which activation is on record?
A: The activation was -15.9%.

Q: With `CCCCCCCCCCCCCCCC[N+](C)(C)CCN(Cc1ccc(OC)cc1)c1ncccn1` as the molecule, how does the Potency read?
A: The Potency was 34.7 µM (active).

Q: For `O=C1Cc2cc(Cl)ccc2N1`, which activation is on record?
A: Its activation is 5.08%.

Q: How did the activation turn out when `Nc1nnnn1-c1ccccc1` was run?
A: Its activation is 29.9%.

Q: Which activation does the source give for `CCCOC(=O)c1ccc(O)cc1` here?
A: Its activation is -10%.

Q: With `O=C(O)CCC(=O)Nc1ccc(S(=O)(=O)Nc2nccs2)cc1` as the molecule, how does the activation read?
A: Its activation is -3.95%.

Q: How did the Potency turn out when `Cc1ccc(NC2=CC(=O)c3sc(C)nc3C2=O)cc1` was run?
A: The Potency was 3.85 µM (active).

Q: `O=C(O)c1c(O)c(-c2ccccc2)nc2ccccc12` was tested. Which activation did it give?
A: Its activation is 22%.

Q: Which activation does the source give for `O=C(CCCl)NCc1ccccc1` here?
A: Its activation is -0.565%.

Q: Which activation does the source give for `CCc1cc(C(C)=NOCc2ccc(C3CCCCC3)c(C(F)(F)F)c2)ccc1CN1CC(C(=O)O)C1` here?
A: The activation was 10.9%.

Q: `C[N+]1(C)CCCC(OC(=O)C(O)(c2ccccc2)c2ccccc2)C1` (stereo not given) was tested. Which activation did it give?
A: Its activation is -37.9%.

Q: `CC(C)Nc1cccnc1N1CCN(C(=O)c2cc3cc(NS(C)(=O)=O)ccc3[nH]2)CC1` was tested. Which activation did it give?
A: The activation was -10.7%.

Q: Which activation does the source give for `C=C1C[C@H]2[C@@H]3C=C(C)C4=CC(=O)CC[C@]4(C)[C@H]3CC[C@]2(C)[C@@]1(OC(C)=O)C(C)=O` here?
A: Its activation is -0.837%.

Q: Which activation does the source give for `C[n+]1c2cc(N)ccc2cc2ccc(N)cc21` (tested in a mixture with another compound) here?
A: Its activation is -29.9%.
